Here are results for 14 compounds from PubChem BioAssay (Tox21).

Test [1] is described as follows: Nuclear factor erythroid 2-related factor 2/antioxidant responsive element (Nrf2/ARE) small molecule agonists: luciferase reporter gene qHTS assay in human keratinocytes (AID 1919969; also: nearly all actives have a fitted effect of over 35% in size; also: potency is read from the fitted curve at half-maximal effect). (A reporter such as luciferase makes a cellular process visible.)
Test [2] deals with Gonadotropin-releasing hormone receptor (Homo sapiens) (UniProt P30968). In words: Human gonadotropin-releasing hormone receptor (GnRHR) small molecule agonists, calcium flux assay in GnRHR-HEK293 cells (AID 1920063). Also: nearly all actives have a fitted effect of over 35% in size. In short, it runs like this:
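Calcium-dye fluorescence, Ex/Em=480/540, recorded every 1 sec over 3 min after compound addition to GnRHR-HEK293 cells. Cells had been seeded 18 hours earlier and dye-loaded for 1 hour at 37 C. Fifteen concentrations, triplicates.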
(A change in cytosolic calcium serves as a functional read-out for many receptors and channels.)

The target in test [3] is KiSS-1 receptor (Homo sapiens) (UniProt Q969F8). In words: Human kisspeptin (KISS1R) small molecule agonists, calcium flux assay in KISS1R-HEK293 cells (AID 1920064; active = well fitted activation curve with a large enough effect in the repeat runs). The procedure, abridged:
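Calcium flux read-out: kinetic fluorescence at Ex/Em=480/540, 1 s intervals over 3 min, after pin-tool compound addition to dye-loaded KISS1R-HEK293 cells. Fifteen concentrations, triplicates.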

Test [4] can be described thus: G protein-coupled receptor (GPCR) small molecule agonists, calcium flux assay: HEK293 wild type cell line counter screen (AID 1920065). In short, it runs like this:
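Agonist mode; 18 h seeding at 37 C, 1 h dye load at 37 C; compounds pinned from DMSO, ATP as positive control; kinetic fluorescence 480/540 nm, 3 min, 1 s reads; 15 concentrations, triplicate.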

Test [5] can be described thus: p53 small molecule agonists, cell-based qHTS assay with human liver microsomes: qHTS cell viability counter screen (AID 1963579). Also: nearly all actives have a fitted effect of over 45% in size. In short, it runs like this: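 Tox21 library compounds, delivered from DMSO stocks, were tested on p53RE-bla cells together with 0.5 mg/mL human liver microsomes and 0.5 mg/mL NADPH (final) over 16 h at 37 C; CellTiter-Glo luminescence served as the cytotoxicity measure.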

Test [6] in a line: p53 small molecule agonists, cell-based qHTS assay with rat liver microsomes: qHTS cell viability counter screen (AID 1963580). Also: nearly all actives have a fitted effect of over 45% in size. In short, it runs like this:
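Cytotoxicity counter screen: intracellular ATP measured by CellTiter-Glo luminescence in the same wells as the beta-lactamase reporter read, on HCT-116 p53RE-bla cells exposed 16 h at 37 C to compounds with rat liver microsomes and NADPH, each 0.5 mg/mL final.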

A short description of test [7]: p53 small molecule agonists, cell-based qHTS assay: qHTS cell viability counter screen (AID 1963581). Also: nearly all actives have a fitted effect of over 45% in size. In short, it runs like this:
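Cytotoxicity read-out: ATP-based luminescence (CellTiter-Glo, 30 min RT) measured in the same wells as the p53 reporter assay, HCT-116 p53RE-bla cells, 16 h compound exposure at 37 C.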
In general terms: Quantitative high-throughput screening tests each substance at several concentrations.

The target of test [8] is 5-hydroxytryptamine receptor 2A (Homo sapiens) (UniProt P28223). In words: 5-hydroxytryptamine receptor 2A (HTR2A) small molecule antagonists, cell-based qHTS assay (AID 1963586). Also: nearly all actives have a fitted effect of over 45% in size. Also: potency is read from the fitted curve at half-maximal effect. In short, it runs like this:
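CHO cells stably expressing human HTR2A were plated for 18 h at 37 C, then loaded with calcium dye for 1 h. Compounds were preincubated 5 min at room temperature before DOI (4 nM solution) was added. Kinetic fluorescence was read for 3 min.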

For test [9] the target is unchanged. In words: 5-hydroxytryptamine receptor 2A (HTR2A) small molecule agonists, cell-based qHTS assay (AID 1963587). Also: nearly all actives have a fitted effect of over 30% in size. In short, it runs like this: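 CHO cells stably expressing human HTR2A, plated 18 h, loaded with calcium dye 1 h at 37 C. Agonist mode: compounds added and intracellular calcium fluorescence recorded kinetically for 2 min at 1 sec intervals.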
Test [10] deals with Muscarinic acetylcholine receptor M1 (Homo sapiens) (UniProt P11229). In words: Cholinergic receptor muscarinic 1 (CHRM1) small molecule antagonists, cell-based qHTS assay (AID 1963588). Also: nearly all actives have a fitted effect of over 40% in size. Also: potency is read from the fitted curve at half-maximal effect. In short, it runs like this: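 Compounds were tested at 15 concentrations in three independent runs. Dye-loaded CHRM1-CHO cells were exposed 5 min at room temperature before stimulation by acetylcholine added at 50nM. Intracellular calcium was read kinetically on FDSS for 3 min.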

Test [11] shares this target. The test can be described thus: Cholinergic receptor muscarinic 1 (CHRM1) small molecule agonists, cell-based qHTS assay (AID 1963589). Also: nearly all actives have a fitted effect of over 35% in size. In short, it runs like this:
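Calcium flux read-out: kinetic fluorescence at 1 sec intervals after pin-tool compound addition to dye-loaded CHRM1-CHO cells (human M1). Agonist mode; 15 concentrations tested in triplicate independent runs.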

Test [12] is described as follows: cAMP Responsive Elements (CRE) small molecule agonists, cell-based qHTS assay (AID 1963590). The procedure, abridged: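 Beta-lactamase reporter readout: LiveBLAzer B/G FRET substrate, 2 h at room temperature, added after 3 h compound treatment of CRE-bla HEK 293T cells at 37 C/5% CO2.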
A short description of test [13]: cAMP Responsive Elements (CRE) small molecule antagonists, cell-based qHTS assay (AID 1963591; active = well fitted inhibition curve with a large enough effect in the signal ratio in the repeat runs, not every such curve was filed as active; the % refers to the signal ratio). The procedure, abridged: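 HEK293T CRE-bla; 18 h preincubation; compound pin-transfer; NKH477 0.25 uM final, 3 h, 37 C; LiveBLAzer FRET substrate 2 h RT.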
For test [14], the target named is Beta-2 adrenergic receptor (Homo sapiens) (UniProt P07550). In words: Adrenergic beta2 receptor (ADRB2) small molecule antagonists, cell-based qHTS assay (AID 1963592). Also: nearly all actives have a fitted effect of over 50% in size. Also: potency is read from the fitted curve at half-maximal effect. In short, it runs like this: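 Assay format: CHO-ADRB2 cells, 18-20hr seeding at 37C/5% CO2, then compound plus 1nM isoproterenol agonist mix for 0.5hr RT. Homogeneous time-resolved fluorescence cAMP detection after 1hr, expressed as 665/615 nm ratio.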

Test [15] has as its target D(2) dopamine receptor (Homo sapiens) (UniProt P14416). The test can be described thus: Dopamine D2 receptor (DRD2) small molecule antagonists, cell-based qHTS assay (AID 1963595; active = well fitted inhibition curve with a large enough effect in the signal ratio in the repeat runs, with a control signal flat; the % refers to the signal ratio). The procedure, abridged: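 Readout: HTRF cAMP, cAMP-d2 competing with cellular cAMP for anti-cAMP cryptate, read after 1 h. Cells: DRD2-HEK293. Conditions: 0.1 mM Ro20-1724, 12 nM quinpirole, 200 nM NKH477, 30 min RT.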

The nature of test [16]: p53 small molecule agonists, cell-based qHTS assay with rat liver microsomes (AID 1963578). The procedure, abridged:
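Each plate received p53RE-bla cells, then compound, then rat liver microsomes and NADPH (both 0.5 mg/mL final). Plates were held 16 h at 37 C, and beta-lactamase activity was detected with LiveBLAzer over 2 h.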

Test [17] is described as follows: p53 small molecule agonists, cell-based qHTS assay (AID 1963582; active = well fitted activation curve with a large enough effect in the signal ratio in the repeat runs, not every such curve was filed as active; the % refers to the signal ratio; also: potency is read from the fitted curve at half-maximal effect). In short, it runs like this: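 Fluorescence intensity read-out of a beta-lactamase reporter under a p53 response element. Cells were exposed to DMSO-dissolved compounds for 16 h at 37 C, then developed with FRET substrate for 2 h at RT.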
For test [18], the target named is Beta-2 adrenergic receptor (Homo sapiens) (UniProt P07550). The test can be described thus: Adrenergic beta2 receptor (ADRB2) small molecule agonists, cell-based qHTS assay (AID 1963593).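 Also: CHO cells stably overexpressing human ADRB2.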 In short, it runs like this:
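CHO cells stably over-expressing ADRB2 were plated overnight at 37C, then dosed with compounds plus a stimulation mix containing 100uM IBMX and 25uM Ro-20-1724 for 0.5hr at room temperature. cAMP was measured by HTRF competition, 1hr.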

Test [19] concerns the target D(2) dopamine receptor (Homo sapiens) (UniProt P14416). The test can be described thus: Dopamine D2 receptor (DRD2) small molecule agonists, cell-based qHTS assay (AID 1963594). Also: nearly all actives have a fitted effect of over 35% in size. In short, it runs like this:
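HEK293 cells stably expressing human DRD2, pre-treated with PDE inhibitor Ro20-1724 (0.1 mM final) and compound 10 min at room temperature, then stimulated with NKH477 (200nM […]) for 30 min. cAMP read by HTRF (665/620 nm).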

Values without a mark were called inactive. Results filed as inconclusive are left out. The source made the active and inactive calls. Unless noted, calls follow the shape of the full dose curve.

Muscarinic acetylcholine receptor M1 (Homo sapiens), sequence (P11229 whole entry, looked up): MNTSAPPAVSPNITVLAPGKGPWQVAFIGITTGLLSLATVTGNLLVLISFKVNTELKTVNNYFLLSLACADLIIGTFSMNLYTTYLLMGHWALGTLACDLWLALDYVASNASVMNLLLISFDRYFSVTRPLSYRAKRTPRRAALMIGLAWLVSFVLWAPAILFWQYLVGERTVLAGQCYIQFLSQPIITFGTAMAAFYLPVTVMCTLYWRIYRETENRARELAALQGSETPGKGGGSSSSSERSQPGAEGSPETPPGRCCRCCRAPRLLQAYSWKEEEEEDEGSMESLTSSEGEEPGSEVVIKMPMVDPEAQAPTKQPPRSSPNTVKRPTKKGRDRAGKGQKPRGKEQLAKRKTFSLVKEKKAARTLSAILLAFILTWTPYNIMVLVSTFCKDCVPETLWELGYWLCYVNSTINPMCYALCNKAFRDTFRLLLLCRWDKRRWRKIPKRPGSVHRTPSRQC
Beta-2 adrenergic receptor (Homo sapiens), sequence (P07550 whole entry, looked up): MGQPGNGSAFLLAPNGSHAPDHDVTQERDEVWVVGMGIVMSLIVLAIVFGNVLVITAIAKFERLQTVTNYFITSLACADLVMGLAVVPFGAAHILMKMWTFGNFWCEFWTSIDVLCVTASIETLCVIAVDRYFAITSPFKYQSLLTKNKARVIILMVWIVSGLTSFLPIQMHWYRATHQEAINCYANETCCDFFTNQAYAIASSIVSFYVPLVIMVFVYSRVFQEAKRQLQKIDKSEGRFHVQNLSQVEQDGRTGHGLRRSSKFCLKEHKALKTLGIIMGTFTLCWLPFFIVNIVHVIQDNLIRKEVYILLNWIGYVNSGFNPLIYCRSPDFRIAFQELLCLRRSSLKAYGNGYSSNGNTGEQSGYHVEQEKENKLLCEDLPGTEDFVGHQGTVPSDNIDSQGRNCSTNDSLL
KiSS-1 receptor (Homo sapiens), sequence (Q969F8 whole entry, looked up): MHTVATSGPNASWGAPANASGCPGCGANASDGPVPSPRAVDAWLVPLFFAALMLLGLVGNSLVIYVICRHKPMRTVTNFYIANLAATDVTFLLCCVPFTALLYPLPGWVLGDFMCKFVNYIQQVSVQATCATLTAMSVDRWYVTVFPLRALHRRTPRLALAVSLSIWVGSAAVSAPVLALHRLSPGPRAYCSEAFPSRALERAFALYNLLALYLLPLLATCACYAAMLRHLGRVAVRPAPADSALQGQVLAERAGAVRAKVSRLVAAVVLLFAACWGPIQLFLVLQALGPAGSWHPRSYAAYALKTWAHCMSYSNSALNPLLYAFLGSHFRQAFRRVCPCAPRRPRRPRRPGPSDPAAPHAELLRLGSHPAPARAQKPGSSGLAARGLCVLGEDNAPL
D(2) dopamine receptor (Homo sapiens), sequence (P14416 whole entry, looked up): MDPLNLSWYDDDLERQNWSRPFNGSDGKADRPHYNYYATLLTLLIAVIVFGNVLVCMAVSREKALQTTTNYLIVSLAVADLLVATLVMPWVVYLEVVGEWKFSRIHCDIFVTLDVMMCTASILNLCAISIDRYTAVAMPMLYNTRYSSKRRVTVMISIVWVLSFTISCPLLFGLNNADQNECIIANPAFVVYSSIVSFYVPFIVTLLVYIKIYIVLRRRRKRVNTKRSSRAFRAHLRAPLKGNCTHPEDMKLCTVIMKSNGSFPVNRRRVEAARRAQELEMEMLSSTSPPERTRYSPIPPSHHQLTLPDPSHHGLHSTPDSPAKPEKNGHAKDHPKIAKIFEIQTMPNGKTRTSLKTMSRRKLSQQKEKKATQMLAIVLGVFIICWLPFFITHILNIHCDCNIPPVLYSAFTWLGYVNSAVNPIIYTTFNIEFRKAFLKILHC
5-hydroxytryptamine receptor 2A (Homo sapiens), sequence (P28223 whole entry, looked up): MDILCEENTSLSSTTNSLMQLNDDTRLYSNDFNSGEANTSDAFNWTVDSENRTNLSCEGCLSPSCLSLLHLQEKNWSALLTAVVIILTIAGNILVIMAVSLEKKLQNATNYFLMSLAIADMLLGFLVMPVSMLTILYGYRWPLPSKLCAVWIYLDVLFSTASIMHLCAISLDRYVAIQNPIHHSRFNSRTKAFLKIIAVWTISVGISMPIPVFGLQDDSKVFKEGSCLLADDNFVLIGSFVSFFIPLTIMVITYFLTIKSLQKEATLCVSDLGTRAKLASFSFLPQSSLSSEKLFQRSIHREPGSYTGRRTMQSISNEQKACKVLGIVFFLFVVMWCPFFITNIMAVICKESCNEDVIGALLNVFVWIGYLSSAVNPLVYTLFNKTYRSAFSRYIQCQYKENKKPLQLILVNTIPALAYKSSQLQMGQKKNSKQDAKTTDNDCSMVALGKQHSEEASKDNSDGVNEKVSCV
Gonadotropin-releasing hormone receptor (Homo sapiens), sequence (P30968 whole entry, looked up): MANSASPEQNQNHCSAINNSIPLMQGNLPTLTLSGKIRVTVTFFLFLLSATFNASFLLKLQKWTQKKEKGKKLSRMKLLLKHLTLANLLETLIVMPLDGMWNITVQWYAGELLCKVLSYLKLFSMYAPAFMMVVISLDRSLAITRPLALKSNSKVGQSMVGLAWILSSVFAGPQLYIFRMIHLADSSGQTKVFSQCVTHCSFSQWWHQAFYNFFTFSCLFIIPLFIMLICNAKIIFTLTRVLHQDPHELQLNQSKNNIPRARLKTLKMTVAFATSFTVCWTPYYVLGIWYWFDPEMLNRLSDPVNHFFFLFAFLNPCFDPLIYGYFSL

On to `COc1cccc(CCc2ccccc2OCC(CN(C)C)OC(=O)CCC(=O)O)c1` (stereo not given), for which the Potency entry in test [1], in test [2], in [3], in test [4], in test [5] and in test [6] was “inactive” throughout. Further, the Potency result in test [7], in [9], in [10], in test [11], in [12] and in test [13] was “inactive” throughout. The Potency result in [15] is “inactive”. The Potency in [8] was 7.29 µM (active); in test [14], 4.73 µM (active).

As to `CC(C)n1nc(-c2cc3cc(O)ccc3[nH]2)c2c(N)ncnc21`, the Potency result in test [1], in test [2], in test [3], in [4], in [16] and in test [7] was “inactive” each time. Further, the Potency entry in test [17], in test [8], in test [9], in [10], in test [11] and in test [14] was “inactive” each time. In addition, the Potency result in test [18], in test [19] and in test [15] was “inactive” in each case.

As to `CCc1cc(C2=C(C(=O)O)N(c3ccccc3C(F)(F)F)S(=O)(=O)c3ccccc32)cc2c1OCO2`, the Potency result in test [1], in [2], in [3], in [4], in [5] and in test [6] was “inactive” each time. The Potency entry in [8], in [9], in [10], in [11], in test [14] and in test [15] was “inactive” throughout.

`Cc1c(Cl)c(=O)oc2cc(O)ccc12`: the Potency result in [1], in [2], in test [3], in test [4], in test [6] and in test [7] was “inactive” in each case. In addition, the Potency result in test [8], in test [9], in [10], in [11], in [19] and in test [15] was “inactive” in each case.

Turning to `CC(=O)N[C@@H](CCC(=O)O)C(=O)O`, the Potency entry in test [1], in [2], in test [3], in test [4], in test [5] and in [7] was “inactive” in each case. The Potency result in test [8], in test [9], in [10], in [11], in test [12] and in [14] was “inactive” in each case. The Potency entry in test [19] was “inactive”.

Consider `Oc1ccc2c(c1)Cc1ccccc1-2`, for which the Potency entry in [1], in [2], in test [3], in [4], in test [5] and in test [7] was “inactive” in each case. Also, the Potency entry in test [8], in test [9], in [10], in [11], in test [12] and in test [13] was “inactive” each time. For the same compound, the Potency result in [14], in [19] and in test [15] was “inactive” in each case.

Regarding `CCOc1ccc(NC(N)=O)cc1`, the Potency result in test [1], in test [2], in test [3], in test [4], in test [5] and in [7] was “inactive” each time. In addition, the Potency result in test [8], in [9], in test [11], in test [12], in test [13] and in [14] was “inactive” in each case.

With `Clc1ccc2cc3ccccc3cc2c1`, the Potency entry in test [1], in test [2], in test [3], in [4], in test [5] and in test [7] was “inactive” in each case. Moreover, the Potency result in [8], in [9], in test [10], in [11], in test [14] and in [19] was “inactive” in each case. Moreover, in test [15], the Potency entry was “inactive”. In test [17], the Potency is 40.7 µM (active).

Consider `Cc1ncc([C@@H](CCCCCCc2ccc3c(n2)NCCC3)CC(=O)O)cn1`, for which the Potency result in test [1], in test [2], in [3], in test [4], in test [6] and in test [8] was “inactive” each time. The Potency entry in [9], in test [10], in test [11], in test [12], in test [14] and in test [18] was “inactive” each time. Besides, the Potency result in test [19] and in [15] was “inactive” throughout.

Take `Nc1ccc(O)c([N+](=O)[O-])c1`: the Potency in test [1] was 19.3 µM (active). For the same compound, the Potency result in test [2], in test [3], in test [4], in [6], in [10] and in [11] was “inactive” throughout.

For `Nc1ccc(Oc2ccc(N)c(N)c2)cc1`, the Potency in test [1] was 6.11 µM (active). Besides, the Potency entry in test [2], in test [3], in test [4], in test [5], in test [6] and in test [8] was “inactive” throughout. The Potency entry in [9], in [10], in test [12], in test [13], in test [14] and in test [18] was “inactive” throughout. Moreover, in test [15], the Potency result was “inactive”.

For the compound `COc1ccc(COC=O)cc1`, the Potency result in [1], in test [2], in [3], in test [4], in test [5] and in test [7] was “inactive” in each case. Also, the Potency entry in test [8], in test [10], in test [11], in [12], in test [13] and in [15] was “inactive” in each case.

For `CCOC(=O)NCCOc1ccc(Oc2ccccc2)cc1`, the Potency result in test [1], in [2], in [3], in test [4], in test [5] and in test [6] was “inactive” each time. Also, the Potency entry in [8], in test [9], in test [11], in test [12], in [18] and in [19] was “inactive” each time. In test [15], the Potency entry is “inactive”. For the same compound, the Potency in test [10] was 29.8 µM (active).

For `CCCCC(CC)COC(=O)COc1cc(Cl)c(Cl)cc1Cl` (stereo not given), the Potency result in test [1], in test [2], in [3], in test [4], in [6] and in test [7] was “inactive” each time. The Potency entry in test [8], in [9], in [10], in [11], in test [12] and in [13] was “inactive” throughout. Moreover, the Potency entry in [14], in test [18], in test [19] and in [15] was “inactive” each time.
